Source: PubChem BioAssay (NCATS)
Results filed as inconclusive are left out. Activity calls are given as the source filed them. Unless noted, calls come from the whole dose curve; as a rule, active = well fitted curve in the direction sought with a large enough effect; inconclusive = small, poorly fitted or top-dose-only effect, or another doubt; inactive = no such curve, though single readings can be large; an effect the other way counts as inactive or inconclusive.

What was measured:
[1] = biological target: Cytochrome P450 1A2 (Homo sapiens) (UniProt P05177); experiment: p450-cyp1a2 (AID 410; calls by dose curve;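 note: -100% = full effect of reference inhibitor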)
Sequence of Cytochrome P450 1A2 (Homo sapiens) (P05177 whole entry, looked up): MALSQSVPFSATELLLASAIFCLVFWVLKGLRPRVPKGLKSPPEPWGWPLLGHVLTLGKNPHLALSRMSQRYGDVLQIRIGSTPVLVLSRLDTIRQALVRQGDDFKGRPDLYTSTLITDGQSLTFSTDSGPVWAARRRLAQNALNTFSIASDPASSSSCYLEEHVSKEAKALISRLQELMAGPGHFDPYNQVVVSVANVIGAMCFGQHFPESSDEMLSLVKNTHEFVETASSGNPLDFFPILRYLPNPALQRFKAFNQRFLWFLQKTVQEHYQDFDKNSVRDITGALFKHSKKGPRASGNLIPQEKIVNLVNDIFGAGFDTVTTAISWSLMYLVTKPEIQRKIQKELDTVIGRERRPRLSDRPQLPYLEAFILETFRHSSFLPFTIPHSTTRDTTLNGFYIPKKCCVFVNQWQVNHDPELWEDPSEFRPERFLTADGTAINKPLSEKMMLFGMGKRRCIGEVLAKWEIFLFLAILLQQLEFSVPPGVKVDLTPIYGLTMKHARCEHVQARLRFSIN
Procedure, shortened: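 Human CYP1A2 (20nM) demethylated Luciferin-ME at its Km (100uM) in 100mM KPO4. After 10 min compound preincubation, NADPH regeneration ran the reaction 60 min at room temperature. Luciferin was read by luminescence, normalized to 57 uM furafylline.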

[2] = biological target: Mitogen-activated protein kinase 10 (Mus musculus) (UniProt Q61831); experiment: JNK3 AlphaScreen Assay (AID 530; active = well fitted curve in either direction with a large enough effect, not every such curve was filed as active;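 note: kinase came from lysate of stimulated human HepG2 cells; signal reports phosphorylation of biotinylated GST-cJun 1-79 at Ser73 with 10 µM ATP; % is set by controls: 0 for no effect and ±100 for the full control effect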)
Procedure, shortened: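 JNK3 came from HepG2 lysates pre-activated with IL-1beta and TNF-alpha and phosphorylated biotinylated GST-cJun (1-79) at 10 uM ATP, pH 7.6, room temperature. Compounds were titrated. AlphaScreen signal used anti-phospho-cJun (Ser73) antibody.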

[3] = biological target: 3',5'-cyclic-AMP phosphodiesterase 4B (Homo sapiens) (UniProt Q07343); experiment: qHTS Assay for Inhibitors of PDE-IV (AID 607; active = well fitted activation curve with a large enough effect in the main read-out, with a control signal flat, not every such curve was filed as active; note: % of control where 0% means no effect)
Sequence of 3',5'-cyclic-AMP phosphodiesterase 4B (Homo sapiens) (Q07343 whole entry, looked up): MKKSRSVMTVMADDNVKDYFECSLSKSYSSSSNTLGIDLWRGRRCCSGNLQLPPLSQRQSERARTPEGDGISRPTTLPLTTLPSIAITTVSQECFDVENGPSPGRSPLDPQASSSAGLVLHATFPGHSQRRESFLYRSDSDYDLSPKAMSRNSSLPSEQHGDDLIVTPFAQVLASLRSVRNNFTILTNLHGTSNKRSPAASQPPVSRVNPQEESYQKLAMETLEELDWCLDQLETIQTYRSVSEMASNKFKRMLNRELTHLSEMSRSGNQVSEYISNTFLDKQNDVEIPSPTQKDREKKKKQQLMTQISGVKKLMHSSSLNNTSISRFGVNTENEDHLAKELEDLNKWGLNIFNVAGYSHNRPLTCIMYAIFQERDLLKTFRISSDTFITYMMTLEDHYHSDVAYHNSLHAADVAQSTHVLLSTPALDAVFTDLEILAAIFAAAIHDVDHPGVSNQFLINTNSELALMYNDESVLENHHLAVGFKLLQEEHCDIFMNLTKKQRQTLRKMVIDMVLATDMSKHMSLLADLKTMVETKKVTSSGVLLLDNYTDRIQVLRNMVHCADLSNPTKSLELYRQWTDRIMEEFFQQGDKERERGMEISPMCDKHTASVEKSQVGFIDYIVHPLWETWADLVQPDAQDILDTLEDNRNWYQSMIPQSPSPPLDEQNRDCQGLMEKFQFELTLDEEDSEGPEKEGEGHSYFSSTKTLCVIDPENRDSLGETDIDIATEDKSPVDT
Procedure, shortened: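 ACTOne HEK293 cells carry a modified cAMP-gated CNG channel and express endogenous PDE4; plated 1000 cells/well, compounds up to 22.9 uM final. Membrane-potential dye fluorescence (ex 535/em 590) was read; parental cells received 10 uM forskolin + 100 uM RO 20-1724.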

[4] = biological target: Cytochrome P450 3A4 (Homo sapiens) (UniProt P08684); experiment: qHTS Assay for Inhibitors and Substrates of Cytochrome P450 3A4 (AID 884); note: % is set by controls: 0 for no effect and ±100 for the full control effect; nearly all actives have a fitted effect of over 50% in size
Sequence of Cytochrome P450 3A4 (Homo sapiens) (P08684 whole entry, looked up): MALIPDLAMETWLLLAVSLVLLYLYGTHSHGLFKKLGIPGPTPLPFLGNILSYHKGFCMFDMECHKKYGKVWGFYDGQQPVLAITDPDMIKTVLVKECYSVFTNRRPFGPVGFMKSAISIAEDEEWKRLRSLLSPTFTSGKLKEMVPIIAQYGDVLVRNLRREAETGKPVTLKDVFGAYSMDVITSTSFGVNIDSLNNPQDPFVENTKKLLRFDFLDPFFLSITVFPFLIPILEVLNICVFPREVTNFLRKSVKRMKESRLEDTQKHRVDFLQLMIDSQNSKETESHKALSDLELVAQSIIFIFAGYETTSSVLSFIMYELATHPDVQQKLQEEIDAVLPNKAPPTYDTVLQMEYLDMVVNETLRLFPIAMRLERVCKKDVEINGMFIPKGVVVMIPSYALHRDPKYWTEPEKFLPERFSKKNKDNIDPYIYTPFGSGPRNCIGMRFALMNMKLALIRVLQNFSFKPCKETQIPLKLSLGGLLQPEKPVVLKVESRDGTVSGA
Procedure, shortened: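 20 nM human CYP3A4 with 25 uM Luciferin-PPXE (at KM) in 200 mM KPO4, preincubated 10 min with compound; NADPH regeneration started a 60 min RT reaction. Luciferin detected by luminescence, normalized to 57 uM ketoconazole as full inhibition.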

[5] = biological target: Cytochrome P450 3A4 (Homo sapiens) (UniProt P08684); experiment: qHTS Assay for Activators of Cytochrome P450 3A4 (AID 885); note: potency is the fitted concentration of half-maximal effect; nearly all actives have a fitted effect of over 65% in size
Procedure, shortened: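 20nM CYP3A4 + 25uM Luciferin-PPXE (=KM), 200mM KPO4; cpd 10 min RT; NADPH regen, 60 min RT; stop w/ detection buffer, 20 min; luminescence. Normalized to 57 uM ketoconazole.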

[6] = biological target: Cytochrome P450 2D6 (Homo sapiens) (UniProt P10635); experiment: qHTS Assay for Inhibitors and Substrates of Cytochrome P450 2D6 (AID 891); note: potency is the fitted concentration of half-maximal effect; nearly all actives have a fitted effect of over 60% in size
Sequence of Cytochrome P450 2D6 (Homo sapiens) (P10635 whole entry, looked up): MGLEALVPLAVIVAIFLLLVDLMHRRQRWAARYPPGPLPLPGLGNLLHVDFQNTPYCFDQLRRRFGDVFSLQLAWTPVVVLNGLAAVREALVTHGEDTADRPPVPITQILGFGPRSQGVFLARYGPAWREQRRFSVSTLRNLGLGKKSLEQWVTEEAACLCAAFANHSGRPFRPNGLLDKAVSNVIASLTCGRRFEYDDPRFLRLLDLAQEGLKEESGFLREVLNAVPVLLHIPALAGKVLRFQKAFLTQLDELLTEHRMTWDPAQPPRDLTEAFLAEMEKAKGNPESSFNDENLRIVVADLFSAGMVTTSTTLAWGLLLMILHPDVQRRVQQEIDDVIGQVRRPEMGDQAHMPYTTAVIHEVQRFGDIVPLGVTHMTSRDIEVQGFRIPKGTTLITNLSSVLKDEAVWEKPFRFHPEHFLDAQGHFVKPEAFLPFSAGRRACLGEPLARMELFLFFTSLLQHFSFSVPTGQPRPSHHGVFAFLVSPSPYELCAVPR
Procedure, shortened: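 Human CYP2D6 (5 nM) with 30 uM Luciferin-ME EGE (at Km) in 100 mM KPO4, compound preincubated 10 min, then NADPH regeneration system for 60 min at room temperature. Luciferin read by luminescence; normalized to 1.43 uM quinidine.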

[7] = qHTS Assay for Lipid Storage Modulators (AID 1519; calls by dose curve; for activity change, negative = inhibition: % is set by controls: 0 for no effect and ±100 for the full control effect); details: Drosophila S3 cells, BODIPY lipid droplet/cell ratio, laser cytometry, cells loaded with oleic acid
Procedure, shortened: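 Cells seeded at 5,000 per well were treated with compounds over a concentration series and loaded with oleic acid (400 uM, as added). Lipid droplet fluorescence (488 nm excitation, 500-530 nm channel) was read by laser-scanning cytometry and normalized to 20 uM Triacsin C.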

[8] = biological target: ATP-dependent 6-phosphofructokinase (Trypanosoma brucei brucei) (UniProt O15648); experiment: qHTS Assay to Find Inhibitors of T. brucei phosphofructokinase: hit validation (AID 492961);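 note: luminescence reports ADP formed as PFK phosphorylates fructose-6-phosphate with ATP; % is set by controls: 0 for no effect and ±100 for the full control effect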
Sequence of ATP-dependent 6-phosphofructokinase (Trypanosoma brucei brucei) (O15648 whole entry, looked up): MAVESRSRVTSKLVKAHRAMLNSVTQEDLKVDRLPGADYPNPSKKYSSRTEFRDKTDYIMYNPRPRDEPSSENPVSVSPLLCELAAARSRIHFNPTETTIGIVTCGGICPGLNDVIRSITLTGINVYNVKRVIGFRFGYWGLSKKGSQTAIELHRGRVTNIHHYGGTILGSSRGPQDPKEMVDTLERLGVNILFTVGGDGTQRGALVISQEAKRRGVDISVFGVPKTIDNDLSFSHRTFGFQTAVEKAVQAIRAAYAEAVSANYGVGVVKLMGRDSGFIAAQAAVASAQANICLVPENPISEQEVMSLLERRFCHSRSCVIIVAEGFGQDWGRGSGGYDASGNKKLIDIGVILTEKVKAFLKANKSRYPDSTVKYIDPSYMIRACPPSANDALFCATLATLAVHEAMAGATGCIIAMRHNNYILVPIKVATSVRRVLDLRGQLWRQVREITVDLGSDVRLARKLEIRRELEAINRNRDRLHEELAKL
Procedure, shortened: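 Percent activity derived from corrected luminescence, normalized between 0x and 1x enzyme controls, then fitted to concentration-response curves. Conditions: 1.25 nM PFK, 0.1 mM ATP, 0.5 mM F6P, 45 min RT.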

[9] = biological target: Ubiquitin carboxyl-terminal hydrolase 1 (Homo sapiens) (UniProt O94782); experiment: Inhibitors of USP1/UAF1: Pilot qHTS (AID 504865);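 note: rhodamine fluorescence freed from ubiquitin-rhodamine substrate followed over time; top concentration of the series differs between compounds; % is set by controls: 0 for no effect and ±100 for the full control effect; nearly all actives have a fitted effect of over 35% in size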
Sequence of Ubiquitin carboxyl-terminal hydrolase 1 (Homo sapiens) (O94782 whole entry, looked up): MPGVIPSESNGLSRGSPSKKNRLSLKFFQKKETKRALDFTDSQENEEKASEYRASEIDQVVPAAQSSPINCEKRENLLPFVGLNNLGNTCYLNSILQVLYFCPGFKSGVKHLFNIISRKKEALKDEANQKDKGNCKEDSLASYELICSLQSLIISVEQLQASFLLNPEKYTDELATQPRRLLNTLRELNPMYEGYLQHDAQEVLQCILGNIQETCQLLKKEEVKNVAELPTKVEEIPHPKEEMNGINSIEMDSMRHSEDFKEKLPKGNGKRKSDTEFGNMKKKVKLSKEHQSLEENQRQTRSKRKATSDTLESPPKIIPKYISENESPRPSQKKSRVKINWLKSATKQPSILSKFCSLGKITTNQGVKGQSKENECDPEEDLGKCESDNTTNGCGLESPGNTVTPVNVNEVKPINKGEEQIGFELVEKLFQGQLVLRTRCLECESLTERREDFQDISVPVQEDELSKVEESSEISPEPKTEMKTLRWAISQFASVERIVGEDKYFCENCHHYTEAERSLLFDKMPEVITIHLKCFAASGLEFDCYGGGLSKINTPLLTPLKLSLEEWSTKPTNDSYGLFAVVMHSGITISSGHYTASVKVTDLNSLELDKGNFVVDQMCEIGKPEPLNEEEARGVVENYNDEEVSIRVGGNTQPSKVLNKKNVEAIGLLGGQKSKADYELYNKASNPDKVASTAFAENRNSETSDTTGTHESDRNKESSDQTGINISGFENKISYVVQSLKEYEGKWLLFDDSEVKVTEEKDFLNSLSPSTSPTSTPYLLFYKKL
Procedure, shortened: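 USP1/UAF1 complex at 1 nM preincubated 15 min at room temperature with compound, then Ub-Rho substrate added at 150 nM final. Fluorescence (480/540 nm) read kinetically in 50 mM HEPES pH 7.8, 0.5 mM EDTA, 1 mM TCEP, 0.1 mg/ml BSA, 0.01% Tween-20.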

[10] = biological target: DNA dC->dU-editing enzyme APOBEC-3G (Homo sapiens) (UniProt Q9HC16); experiment: qHTS for inhibitors of Vif-A3G interactions: Validation (AID 588379); note: 0% is about no effect
Sequence of DNA dC->dU-editing enzyme APOBEC-3G (Homo sapiens) (Q9HC16 whole entry, looked up): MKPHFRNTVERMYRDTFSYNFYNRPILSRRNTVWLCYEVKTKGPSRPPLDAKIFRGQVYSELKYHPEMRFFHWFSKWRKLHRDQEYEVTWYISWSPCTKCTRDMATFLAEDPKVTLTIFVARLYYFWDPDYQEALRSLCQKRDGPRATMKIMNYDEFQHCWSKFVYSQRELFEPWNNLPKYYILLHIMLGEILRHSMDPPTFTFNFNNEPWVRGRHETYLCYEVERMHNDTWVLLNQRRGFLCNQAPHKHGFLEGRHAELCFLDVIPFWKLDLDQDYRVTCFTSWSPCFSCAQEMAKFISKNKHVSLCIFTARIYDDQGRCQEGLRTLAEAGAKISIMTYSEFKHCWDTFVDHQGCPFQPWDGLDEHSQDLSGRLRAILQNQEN
Procedure, shortened: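 HeLa cells stably expressing Vif and A3G-eYFP, 700 cells/well, incubated overnight at 37 deg C, then exposed to compound overnight at 37 deg C. Inhibition of Vif-mediated degradation read as increased yellow fluorescence (Ex 488/Em 500-530) by laser-scanning cytometry.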

[11] = biological target: Luciferin 4-monooxygenase (Photinus pyralis) (UniProt P08659); experiment: Biochemical firefly luciferase enzyme assay for NPC (AID 624030);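 note: purified P. pyralis luciferase at 10 nM with luciferin and ATP substrate; 0% = DMSO and -100% = full luciferase inhibition by PTC124 control; nearly all actives have a fitted effect of over 70% in size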
Sequence of Luciferin 4-monooxygenase (Photinus pyralis) (P08659 whole entry, looked up): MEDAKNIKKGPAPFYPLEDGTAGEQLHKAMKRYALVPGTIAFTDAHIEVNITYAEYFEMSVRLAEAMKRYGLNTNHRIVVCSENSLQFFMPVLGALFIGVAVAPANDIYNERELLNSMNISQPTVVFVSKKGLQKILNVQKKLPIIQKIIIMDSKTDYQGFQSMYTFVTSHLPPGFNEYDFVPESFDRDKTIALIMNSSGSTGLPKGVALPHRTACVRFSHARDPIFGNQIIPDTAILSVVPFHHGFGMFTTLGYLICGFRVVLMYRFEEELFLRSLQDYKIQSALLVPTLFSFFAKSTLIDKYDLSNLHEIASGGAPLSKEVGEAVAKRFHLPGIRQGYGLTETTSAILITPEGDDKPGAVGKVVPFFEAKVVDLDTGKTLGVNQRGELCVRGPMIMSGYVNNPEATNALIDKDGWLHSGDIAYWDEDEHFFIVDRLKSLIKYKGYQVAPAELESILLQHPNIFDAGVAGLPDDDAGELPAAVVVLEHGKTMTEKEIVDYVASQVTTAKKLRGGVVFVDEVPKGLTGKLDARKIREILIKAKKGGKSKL
Procedure, shortened: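 Counter-screen for direct inhibition of the luciferase enzyme by approved-drug library compounds, run at 10 nM enzyme in 50 mM Tris acetate (final). Luminescence was read within 5 min of enzyme-buffer addition and normalized to PTC124 versus DMSO (0%).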

[12] = S16 Schwann cell viability assay (CellTiter-Glo assay) (AID 624031);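 note: native untransfected S16 rat Schwann cells; plate controls were DMSO-treated cells for no effect and cell-free wells for full effect; nearly all actives have a fitted effect of over 70% in size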
Procedure, shortened: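 Counter-screen for cytotoxicity: parental S16 rat Schwann cells lacking the PMP22 reporters, treated 24 h with compound, viability from cellular ATP by CellTiter-Glo luminescence, normalized to DMSO (0%) and no-cell wells.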

[13] = S16 Schwann cell PMP22 intronic element firefly luciferase assay (AID 624032); note: potency is the fitted concentration of half-maximal effect; nearly all actives have a fitted effect of over 30% in size
Procedure, shortened: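 Rat S16 Schwann cells stably carrying a PMP22 intronic element-driven Fluc reporter were seeded overnight, then exposed to compounds for 24 h at 37 °C. Luminescence was normalized to PTC124 (positive control) and DMSO (0% activity).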

[14] = S16 Schwann cell PMP22 intronic element beta-lactamase assay (AID 624044; calls by dose curve;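 note: 0% = DMSO and -100% = potassium clavulanate positive control; nearly all actives have a fitted effect of over 15% in size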)
Procedure, shortened: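 Rat S16 Schwann cells with beta-Lac driven by a PMP22 intronic element, compound-treated 24 h at 37 °C. LiveBLAzer FRET B/G read: 460 nm normalized to potassium clavulanate vs DMSO; 535 nm FRET as viability; concentration-effect curves classified.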

[15] = system: Zika virus NS2B-NS3 protease; experiment: Primary screen GU AMC qHTS for Zika virus inhibitors (AID 1347154);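 note: 0% = no-inhibitor control and -100% = no-enzyme control; nearly all actives have a fitted effect of over 70% in size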
Procedure, shortened: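 Unlinked Zika NS2B hydrophilic domain/NS3 protease domain noncovalent complex (25 nM final) in 10 mM Tris-HCl pH 8.0, 0.01% Tween 20, with AMC peptide substrate. Fluorescence (ex 340, em 450 nm) change over 15 min, room temperature; percent inhibition fitted to 4-parameter Hill equation.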

[16] = Confirmatory qHTS for small molecule stabilizers of the endoplasmic reticulum resident proteome: Secreted ER Calcium Modulated Protein (SERCaMP) assay (AID 1508628); note: potency is the fitted concentration of half-maximal effect; nearly all actives have a fitted effect of over 40% in size
Procedure, shortened: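 We seeded SH-SY5Y-GLuc-SERCaMP cells, added compounds (three concentrations in the primary run, eleven up to 76.6 uM in confirmation), incubated 16 h, depleted ER calcium with thapsigargin, and read luciferase 4 h later.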

[17] = Cell Viability qHTS for small molecule stabilizers of the endoplasmic reticulum resident proteome (AID 1508629); details: cell viability counter-screen, 100 nM thapsigargin for final 4 h;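 note: potency is the fitted concentration of half-maximal effect; compound exposure about 46 h in total before the viability read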
[18] = system: 3D7; experiment: qHTS profiling for inhibitors of Plasmodium falciparum proliferation (AID 504749);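 note: 0% = DMSO vehicle and full inhibition = artemisinin control; nearly all actives have a fitted effect of over 60% in size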; details: P. falciparum in erythrocytes, SYBR Green DNA, 72 h; series mostly up to 28.7 µM
Procedure, shortened: (§1)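 P. falciparum-infected erythrocytes (0.3% parasitemia, 2.5% hematocrit final) were exposed to compounds for 72 h at 37 C in 5% CO2, then lysed with SYBR Green buffer overnight at room temperature; parasite DNA fluorescence was normalized to artemisinin and DMSO controls.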

[19] = system: AA1029; experiment: as above; details: P. falciparum in erythrocytes, SYBR Green DNA, 72 h; series mostly up to 28.7 µM
Procedure, shortened: as §1

[20] = system: AS120; experiment: as above; details: P. falciparum in erythrocytes, SYBR Green DNA, 72 h; series mostly up to 28.7 µM
Procedure, shortened: as §1

[21] = system: ATS189; experiment: as above; details: P. falciparum in erythrocytes, SYBR Green DNA, 72 h; series mostly up to 28.7 µM
Procedure, shortened: as §1

[22] = system: ATS95; experiment: as above; details: P. falciparum in erythrocytes, SYBR Green DNA, 72 h; series mostly up to 28.7 µM
Procedure, shortened: as §1

[23] = system: C2A; experiment: as above; details: P. falciparum in erythrocytes, SYBR Green DNA, 72 h; series mostly up to 28.7 µM
Procedure, shortened: as §1

[24] = system: CP185; experiment: as above; details: P. falciparum in erythrocytes, SYBR Green DNA, 72 h; series mostly up to 28.7 µM
Procedure, shortened: as §1

[25] = system: CP191; experiment: as above; details: P. falciparum in erythrocytes, SYBR Green DNA, 72 h; series mostly up to 28.7 µM
Procedure, shortened: as §1

[26] = system: CP192; experiment: as above; details: P. falciparum in erythrocytes, SYBR Green DNA, 72 h; series mostly up to 28.7 µM
Procedure, shortened: as §1

[27] = system: CP194; experiment: as above; details: P. falciparum in erythrocytes, SYBR Green DNA, 72 h; series mostly up to 28.7 µM
Procedure, shortened: as §1

[28] = system: CP201; experiment: as above; details: P. falciparum in erythrocytes, SYBR Green DNA, 72 h; series mostly up to 28.7 µM
Procedure, shortened: as §1

[29] = system: CP203; experiment: as above; details: P. falciparum in erythrocytes, SYBR Green DNA, 72 h; series mostly up to 28.7 µM
Procedure, shortened: as §1

[30] = system: CP215; experiment: as above; details: P. falciparum in erythrocytes, SYBR Green DNA, 72 h; series mostly up to 28.7 µM
Procedure, shortened: as §1

[31] = system: CP217; experiment: as above; details: P. falciparum in erythrocytes, SYBR Green DNA, 72 h; series mostly up to 28.7 µM
Procedure, shortened: as §1

[32] = system: CP237; experiment: as above; details: P. falciparum in erythrocytes, SYBR Green DNA, 72 h; series mostly up to 28.7 µM
Procedure, shortened: as §1

[33] = system: CP238; experiment: as above; details: P. falciparum in erythrocytes, SYBR Green DNA, 72 h; series mostly up to 28.7 µM
Procedure, shortened: as §1

[34] = system: CP247; experiment: as above; details: P. falciparum in erythrocytes, SYBR Green DNA, 72 h; series mostly up to 28.7 µM
Procedure, shortened: as §1

CCN(CC)CCO[C@H]1CC[C@@]2(C)C(=CC[C@@H]3[C@H]2CC[C@]2(C)C(=O)CC[C@H]32)C1
inactive: Potency [1] | outcome [2] | Potency [3] | Potency [4] | activity change, negative = inhibition ([7]; at 57.5 µM (top of the series)) -3.37% | Potency [8] | Potency [9] | Potency [10] | Potency [11] | Potency [12] | Potency [14] | Potency [15] | Potency [18] | Potency [19] | Potency [20] | Potency [21] | Potency [22] | Potency [23] | Potency [24] | Potency [25] | Potency [26] | Potency [27] | Potency [28] | Potency [29] | Potency [30] | Potency [31] | Potency [32] | Potency [33] | Potency [34]
active: Potency [5] 15.8 µM | Potency [6] 0.0794 µM | Potency [13] 9.07 µM | Potency [16] 31.6 µM | Potency [17] 12.6 µM
16%: max response ([7]; measured here: cell count channel max response)
11.9%: max response ([7]; measured here: lipid channel max response)
